# Source: PubChem (Broad Institute)
# Shown is part of a subset that was picked to be rich in hits.
# Tg IFNy HTS: blocks Toxoplasma gondii growth in the presence of IFN-gamma | Toxoplasma gondii growth in IFN-gamma-treated host cells; active compounds read low | activity change, negative = inhibition, % (no concentration beside the values) | hit rate 3.8% among 69,000; in the data active means activity change below about -70%, passing the limit was not always enough;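 further: host cells are HeLa cells infected with Toxoplasma gondii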
# The depositor's hits bear a star; i = inactive; ! = not confirmed by another sample.
SMILES,Tg IFNy HTS
C[C@H]1[C@H](C)CC[C@]2(C(=O)O)CC[C@]3(C)C(=CC[C@@H]4[C@@]5(C)C[C@@H](O)[C@H](O)[C@@](C)(CO)[C@@H]5CC[C@]43C)[C@H]12,-74*!
COc1ccc(-c2nnn(CC(=O)Nc3ccc(C)cc3)n2)cc1,-97*
Cc1ccsc1CN(C)Cc1ccc2cccc(O)c2n1,82
C[C@H]1CN([C@@H](C)CO)C(=O)c2cccc(NS(=O)(=O)c3cn(C)cn3)c2O[C@@H]1CN(C)Cc1ccc(Oc2ccccc2)cc1,-67
C[C@@H]1CN([C@H](C)CO)C(=O)Cc2cc(NC(=O)C3CCCCC3)ccc2O[C@H]1CN(C)Cc1ccc(Cl)c(Cl)c1,-72*
COC(=O)c1ccc(NC(=O)C23CC4CCC2(C)C4(C)CO3)cc1 (configuration not stated),65
Fc1cccc(F)c1-c1nc(-c2cccc(-n3cccc3)c2)no1,133
O=C(CCCN1C(=O)c2cccc3cccc(c23)C1=O)OCc1ccc2c(c1)OCO2,-1
CNCc1ccccc1,9
O=c1[nH]c(=S)[nH]nc1-c1ccc(Cl)cc1,-40
Cc1nc(C(F)(F)F)ccc1C(=O)NC1CCCN(Cc2cnn(C)c2C)CC1 (configuration not stated),2
Cc1ccc2nc(NC(=O)C(C)(C)C)[nH]c(=O)c2c1,239
CCC(NC(=O)CC(=O)Nc1ccc(C)c(Cl)c1)c1nc(C)no1 (configuration not stated),-5
COc1ccc(C(=O)N2CCC3(CC2)NC(=O)c2cc(F)ccc2N3C)c(OC)c1,4
Cc1ccc(S(=O)(=O)N=Nc2c(O)[nH]c3ccccc23)cc1,31
CCC(c1ccc(F)cc1)n1cc(C(=O)Nc2ccc3c(c2)N(C)C(=O)CO3)nn1 (configuration not stated),-50
C[C@@H]1CCCCO[C@@H](CN(C)S(=O)(=O)c2ccc(Cl)cc2)[C@@H](C)CN([C@@H](C)CO)C(=O)c2cc(NC(=O)Nc3ccc(C(F)(F)F)cc3)ccc2O1,176
O=C(Cn1ncc2c(N3CCCC3)ncnc21)Nc1ccc(F)cc1F,55
Cc1ccc(C(=O)N2CCc3c([nH]c4ccccc34)C2c2cccc(C)c2)cc1 (configuration not stated),207
CCCCCCCCCCC[C@@H](C[C@@H]1OC(=O)[C@H]1CCCCCC)OC(=O)[C@H](CC(C)C)NC=O,-82*
CCOc1ccc(C2c3[nH]c4ccccc4c3CCN2C(=O)c2ccc(OC)cc2)cc1 (configuration not stated),-76
Cc1ccc(S(=O)(=O)NCCc2csc(-c3ccc(Cl)cc3)n2)cc1,-65
Cc1cnc(NC(=O)c2nccnc2C(=O)O)c(C)n1,26
CCOc1ccc(NC(=O)C2=C(C)C(=O)OC23CCN(Cc2ccccc2)CC3)cc1,30
O=C(NCc1cccnc1)c1c(O)c2ccccc2n(-c2ccccc2)c1=O,-5
SMILES,Tg IFNy HTS
CCCNC(=O)N(C)C[C@@H]1Oc2cc(C#C[C@H](C)O)ccc2S(=O)(=O)N([C@@H](C)CO)C[C@H]1C,50
CCc1ccc(Nc2nc(C(=O)NC)nc3ccccc23)cc1,-6
Cc1nn(-c2ccc(F)cc2)c(C)c1C(=O)N1CCCC2(CC1)CNC(=O)O2 (configuration not stated),-2
CCS(=O)(=O)N1CCC2(CCN(c3cnn(C)c3)C2=O)C1 (configuration not stated),2
CN(C)c1ccc(CN2CCC(n3cc(-c4cccnc4)nn3)CC2)cc1,3
N#CC1(c2ccc(NC(=O)c3cccnc3NCc3ccncc3)cc2)CCCC1,-72*
COc1ccc(CCN(C)CCCC(C#N)(c2cc(OC)c(OC)c(OC)c2)C(C)C)cc1OC (configuration not stated),-47
O=C(O)c1cc(-n2cc(CCO)cn2)ccc1F,0
CC(C)(C)CN1CC2(CCN(C(=O)Cc3ccc(Cl)cc3)C2)C1,3
O=C(NCc1cccc(Cl)c1)c1ccc2c(c1)CCC(=O)N2Cc1ccccc1,-100*
COC(=O)Nc1nc2ccc(SC(C)C)cc2[nH]1,-66
c1csc(CN2CCC3(CC2)CC(N2CCCC2)CO3)c1 (configuration not stated),2
O=c1cc(-c2ccccc2)oc2cc(O)ccc12,28
CCc1nc(N)nc(N)c1-c1ccc(Cl)cc1,-95*
Cc1noc(-c2ccnc(-n3ncc(C(=O)NCCc4c[nH]c5ccccc45)c3C)c2)n1,3
Cc1nc(S(=O)(=O)NC2CCS(=O)(=O)C2)cn1C (configuration not stated),-14
N/C(Cc1ccc(Cl)cc1Cl)=N\OC(=O)c1ccc(Br)o1,-86*
CCC(=O)Nc1cccc(-c2cn3ccc(C)cc3n2)c1,-12
COc1ccccc1CNC(=O)C[C@H]1C=C[C@@H](NC(=O)CC2CC2)[C@H](CO)O1,-18
CC(C)N1CC2CCC(C1)C2C(=O)Nc1cccc(F)c1 (configuration not stated),47
Cc1ccc2[nH]c(=O)c(CN3CCN(CC(=O)N4CCCC4)CC3)cc2c1,6
N#Cc1c(-c2ccccc2)cc(-c2ccccc2)nc1SCc1nnc(-c2ccccc2)o1,-100*
COc1cccc(-n2cc(CN(C)Cc3cc(F)ccc3F)cn2)c1,11
CN(C(=O)c1nc2ccccc2[nH]c1=O)C1Cc2ccccc2C1,6
Cc1cc(C)n(-c2ccc(C(=O)Nc3nc(-c4cc(C)sc4C)cs3)cc2)n1,5
SMILES,Tg IFNy HTS
c1ccc2c(NC3=NCCCCS3)cccc2c1,-15
CCOc1ccc(-c2nc3c(s2)CN(S(=O)(=O)c2ccc(OCC)cc2)CC3)cc1,37
CC(NCCC(c1ccccc1)c1ccccc1)c1ccccc1 (configuration not stated),-82*!
CN(C)C(=O)N1C[C@H]2CC[C@@]3(N=C(c4ccccc4)NC3=O)[C@H]2C1,14
CCc1noc(CC)c1C(=O)Nc1nc(CS(=O)(=O)c2ccc(C)cc2)cs1,-66
Cc1cc(C)c(NC(=O)CN2C(=O)CCc3cc(S(=O)(=O)N4CCC(C)CC4)ccc32)c(C)c1,-31
CC(C)NC(=O)Nc1ccc2c(c1)C(=O)N([C@@H](C)CO)C[C@@H](C)[C@H](CN(C)C(=O)C1CCCCC1)OCCCC[C@H](C)O2,333
OC(Cc1ccccc1)(c1ccc(F)cc1)C(CN1CCOCC1)c1ccccc1 (configuration not stated),-63
COc1ccc(NC(=O)COc2nc(C)nc3ccccc23)cc1,18
COC(=O)Nc1nc2ccc(C(=O)c3cccs3)cc2[nH]1,-87*
COC(=O)C(Cc1ccc(OCCn2c(=O)sc3cc(C(=O)c4ccccc4)ccc32)cc1)C(=O)OC,-87*
COCCC(=O)Nc1ccc(-c2nc(Cn3nc(C)cc3C)c(C)o2)cc1,82
Cc1nc2ccccc2nc1SCC(=O)Nc1ccccc1OC(C)C,-88*
c1cc(C2CCN(c3ncnc4c3CCNC4)CC2)ccn1,-11
CC[C@@]1(O)C(=O)OCc2c1cc1n(c2=O)Cc2cc3c(CN(C)C)c(O)ccc3nc2-1,-78*
O=C(c1cccc2ccnn12)N(Cc1ccccn1)CC1CCCO1 (configuration not stated),-4
